This note sets out measurements from ChEMBL document CHEMBL4513216, “Probing the Open Global Health Chemical Diversity Library for Multistage-Active Starting Points for Next-Generation Antimalarials” (ACS Infect Dis, 2020).

Hit rate of the full screen: of about 69,000 compounds, about 8,600 (12%) showed an effect of 50% or more. What follows is part of a selection rich in strong results, with near analogues and random picks from the rest.

For this experiment, the system named is Plasmodium berghei. Put plainly: Screen against P. berghei liver stage (PbLuc), transformed with Luciferase, at 10uM. The class given is functional, HepG2. The following applies: tested at 10 uM.
For the compound `CN1CC2(CCCN(Cc3ccccc3OCC(=O)O)C2)OC1=O` (stereo not given), the INHIBITION is on record as 1.37%.
`Cc1ccccc1C1(C(=O)NCCN2CCCC(C)C2)CCOCC1` (stereo not given): the INHIBITION is reported as 49.8%.
In the case of `CCCN1CCC(CC(=O)N2CCC(C(O)c3nccn3C)CC2)CC1` (stereo not given) it was 6.69%; in that of `Cc1noc(C)c1C(=O)NCc1cccnc1N(C)C`, -25.66%.
The value for `CCS(=O)(=O)N1CCCC2(CCCN2C(=O)c2cscn2)C1` (stereo not given) was 4.02%.
Consider `CC(=O)Nc1ccc(CN(C)Cc2snnc2C)cc1`, for which the INHIBITION is recorded as 34.6%.
The value for `O=S(=O)(c1cccc(F)c1)N1CCCCC1c1ccn[nH]1` (stereo not given) was 27.8%; that for `CNC(=O)c1nnc2ccc(N3CCOCC3)cc2n1` was -12.2%.
In the case of `CN(C(=O)Cn1nc(-c2ccc(Br)cc2)ccc1=O)C1CCS(=O)(=O)C1` (stereo not given), the INHIBITION was found to be -29.2%.
In the case of `c1cnc(N2CCCC(Cc3nccs3)C2)nc1` (stereo not given) it was 11.685%.
Take `CCc1nnc(Nc2cccc(C3CCN(C(=O)CN(C)C)CC3)n2)s1`: the INHIBITION is given as 22%.
`c1ccc2nc(CN3CCCC3c3noc(C4CC4)n3)ccc2c1` (stereo not given): the INHIBITION was 54.7%.
The value for `COc1ccc(Cn2c(=O)n(C)c(=O)c3sccc32)cc1` was 75.7%.
The value for `Cn1nnc2c1CCN(Cc1ccoc1)C2COCc1ccccc1` (stereo not given) was -6.39%.
In the case of `CCCn1cnnc1CNC1CCCC1` it was 9.91%.
In the case of `Cc1nc(C(=O)N2CCOC(Cc3ccc(F)cc3)C2)co1` (stereo not given), the INHIBITION was -23.4%.
As for `Cn1cnc2c1C(C(=O)N1CCCC1)N(CC1CC1)CC2` (stereo not given), the INHIBITION stood at 0.804%.
In the case of `Cc1cnn(CC2CN(CC(=O)N(C)Cc3cccs3)CCO2)c1` (stereo not given) it was 35.3%; in that of `Cn1cnnc1-c1ccnc(NCc2ccc3c(c2)OCCO3)c1`, 42.3%; in that of `CC(=O)N1CC[C@H]2OCC[C@@H](C(=O)NCc3ccco3)[C@@H]2C1`, 18.3%.
In the case of `Cc1ccc(N2CCCC3(CCCC(=O)N3)C2)nn1` (stereo not given) it was 3.88%; in that of `Cc1cc(C)c(S(=O)(=O)Nc2ccccc2CC(F)(F)F)cc1C(=O)O`, 15.9%.
Turning to `O=C(c1ccco1)N1CCO[C@@H]2CN(c3ccccc3)CC[C@@H]2C1`, the INHIBITION was 84.7%.
`c1coc(CN2C[C@H](OCC3CCOCC3)[C@H]3COC[C@H]32)c1`: the INHIBITION came out at 21%.
As for `CN(CC(O)C(F)(F)F)C(=O)Nc1cccc(N2CCCC2)c1` (stereo not given), the INHIBITION was determined as -16.4%.
In the case of `O=C(c1ccc[nH]1)N1CCCn2c(CNC3CCC3)nnc2C1` it was 45.7%; in that of `CCC(=O)N1Cc2nccn2CC(CN(C)Cc2cccnc2)C1` (stereo not given), 39.2%; in that of `CCc1cc(N2CCC(NC3CCOCC3)CC2)nc(N(C)C)n1`, 29.1%.
The value for `Cc1nc2c(c(NCC(=O)NC(C)C)n1)Cc1ccccc1OC2` was 5.87%; that for `CS(=O)(=O)N1CCc2c(nnn2CC2CC2)C1COCC1CC1` (stereo not given) was 58.5%; that for `CN(C)c1cccc(C(=O)N2CCCC2c2ncc3c(n2)CCNC3)c1` (stereo not given) was -16.7%.
In the case of `CC1CN(CC(=O)NCCc2ccccc2)CCN1c1nccs1` (stereo not given) it was 33.7%; in that of `O=C(c1ccc2c(c1)CCC2)N1CCn2ncnc2C1`, 40.4%; in that of `c1ccc(O[C@H]2CO[C@@]3(CCN(Cc4ccc5c(c4)OCO5)C3)C2)nc1`, 71.9%.
Take `Cc1nnc(NC(=O)NCCN(C(=O)OC(C)(C)C)C2CC2)s1`: the INHIBITION came to 4.34%.
In the case of `N#Cc1cccc(C(=O)N2CCCC(O)(CO)CC2)c1` (stereo not given) it was 66.9%; in that of `NC(=O)c1cccnc1N1C[C@H]2CC[C@@H](C1)N(Cc1ccccn1)C2=O`, 43.8%; in that of `CCCc1noc(CN(C)Cc2ccc3c(c2)OCO3)n1`, 19.3%.
In the case of `COc1ccc(-c2n[nH]c(C)c2CC(=O)N2CCOCC2)cc1` it was 51.3%.
The value for `Cc1cnc(C(=O)N2CC[C@H]3[C@@H]2CCC(=O)N3c2cccnc2)cn1` was 40.4%; that for `CN(C)c1cc(C(=O)N2CCCCC2Cn2cccn2)ccn1` (stereo not given) was 17.5%.
With `COCCN1Cc2ccccc2C2(CCN(C(=O)c3ccno3)CC2)C1`, the INHIBITION was -1.36%.
The value for `CC(C)c1nc(CN(C)C(=O)c2ccc3c(c2)OCO3)cs1` was -40.4%; that for `O=C(O)c1ccccc1-c1cnc(Cn2c(=O)cc[nH]c2=O)s1` was 22%.
In the case of `CO[C@@H]1CCN(C(=O)Cc2ccc(F)cc2)[C@@H]1Cc1cccnc1` it was 55.4%; in that of `CS(=O)(=O)N[C@@H]1CN(Cc2ccco2)C[C@@H]2CCCO[C@@H]21`, 5.96%.
In the case of `Cc1cc(C)cc(C(=O)Nc2cccc(CN3CCCC3C(N)=O)c2)c1` (stereo not given) it was 56%; in that of `Cc1nc(CNCc2cccc(OC34CCCN(CC3)C4)c2)n[nH]1` (stereo not given), 31.15%.
`COc1ccc(CC(=O)NC(C)c2nc3cccnc3n2C(C)C)cc1` (stereo not given): the INHIBITION is on record as 90.5%.
On to `CN(C)c1ccc(C(=O)N2CCN(c3cnccn3)CC2)cn1`, for which the INHIBITION was 2.1%.
Take `CCCn1nnnc1COc1cc(OC)ccc1C(N)=O`: the INHIBITION worked out at -15%.
Regarding `CN1CCN(CC2CCN(C(=O)CCC3CCCCC3)CC2)CC1`, the INHIBITION is 21%.
The value for `O=C1COc2cc(C(=O)NS(=O)(=O)c3ccc(F)cc3F)ccc2N1` was 33.3%.
Turning to `Cc1n[nH]c(C)c1CNC(=O)CSCc1ccccc1Cl`, the INHIBITION turned out to be -26.4%.
The value for `Cc1n[nH]c(C)c1NC(=O)CN1CCCC1c1noc(C(C)C)n1` (stereo not given) was 14.1%; that for `O=C(CN1CCCC1)N1CCCC(c2cc(=O)n3c(n2)CCCCC3)C1` (stereo not given) was 14.7%.
Turning to `CN(Cc1ccc(Cl)c(F)c1)C(=O)c1ccncc1F`, the INHIBITION was 36.2%.
In the case of `COCCS(=O)(=O)NC(C)c1cccc(C)c1C` (stereo not given) it was 48.2%; in that of `Cn1ccc(NC(=O)Cc2ccccc2F)n1`, 57.1%.
The value for `Cc1ccc2c(c1)[C@@H](CC(=O)N1CCOCC1)CCO2` was 14.5%; that for `COc1ccc(Nc2nc(N)c(C(C)=O)s2)cc1Cl` was 17.6%.
As for `Oc1cc(CN2CCC(O)(Cn3ccnc3)CC2)nc2ccc(F)cc12`, the INHIBITION is recorded as 62.8%.
In the case of `CCn1cc(CN2CCCN(C(=O)CCn3cc(C)cn3)CC2)cn1` it was 52.5%; in that of `CCn1cncc1CN1CCN(CC2(c3ccc(C)cc3)CC2)CC1`, -29.9%.
In the case of `CCCNC(=O)COc1cc(C)c2c(C)nn(-c3ccc(C)cc3)c2n1` it was 15.4%; in that of `Cc1nc(CN2CCCN(C(=O)c3ccccn3)CC2)oc1C`, 60.5%; in that of `CC(NC(=O)N1CCN(c2ccccc2O)CC1)c1nncn1C` (stereo not given), -1.14%.
The value for `CC(=O)NCCNC(=O)N(C)Cc1ccc2c(c1)OCCO2` was 56.6%.
Consider `Cc1ccc(C2CCCN2S(=O)(=O)N(C)Cc2nccn2C)o1` (stereo not given), for which the INHIBITION is 40.8%.
The value for `Cc1nc(C2CCCN(C(=O)c3ccnc(N(C)C)c3)C2)no1` (stereo not given) was -27%; that for `O=C(C1CCOCC1)N1CCC2(CCN(Cc3nccs3)CC2)CC1` was 18.3%; that for `COc1cc(C2Nc3cc(Cl)ccc3C3=NCCN32)ccc1O` (stereo not given) was -43%.
The value for `CCCc1n[nH]c(=O)n1Cc1ccc(OC)cc1` was -32.6%.
Regarding `CNc1nc(C2CCCCN2C(=O)C(C)(C)OC)nc2c1CN(C)CC2` (stereo not given), the INHIBITION came to 38.2%.
In the case of `c1coc(CN2C[C@@H]3CCCO[C@@H]3[C@H](N3CCCC3)C2)c1` it was 24.5%; in that of `O=C1COC2(CCN(Cc3ccoc3)CC2)CN1`, -0.813%; in that of `O=S(=O)(c1cc(F)cc(F)c1)N1CCC(Oc2ccc(Cl)cn2)CC1`, 35.8%.
In the case of `O=C(c1cocn1)N1CCC2(CC1)CC(Oc1ccccn1)CO2` (stereo not given) it was -0.804%; in that of `CSCC[C@H](NC(C)=O)C(=O)N(C)Cc1ccc(-n2cccn2)cc1`, 54.4%.
In the case of `Cc1ccc2c(n1)N(CC(C)C)CCN(C(=O)Cc1ccccn1)C2` it was 2.41%; in that of `O=C(c1scc2c1OCCO2)N1CCOC(Cc2cccc(F)c2)C1` (stereo not given), -22%; in that of `CS(=O)(=O)CCC(=O)N1C[C@H]2CC[C@@H](C1)N(Cc1ccccn1)C2=O`, 5.38%.
Take `COCCn1cnc2ccc(NC(=O)c3ccc(OC)cc3)cc2c1=O`: the INHIBITION is reported as -13.6%.
In the case of `Cc1cccc(N2CCN(C(=O)CNCCn3cccn3)CC2)c1` it was -76.5%; in that of `COc1cccc(NC(=O)c2cc3c([nH]c2=O)CCCC3=O)c1`, -37.6%; in that of `CNC(=O)C1CCN(Cc2nc(-c3ccc(SC)cc3)oc2C)C1` (stereo not given), -2.5%.
The value for `O=C(Cn1cccn1)NCC(c1cccs1)N1CCCC1` (stereo not given) was 28%; that for `O=C(CCCOCc1ccccc1)N1CCCC(n2cncn2)C1` (stereo not given) was 21.6%; that for `CC(C)c1noc(C2CCCN2S(=O)(=O)N2CCCCCC2)n1` (stereo not given) was -31.7%.
Consider `CC(C)c1n[nH]c(C2CN(C(=O)COc3ccc(F)cc3)CCO2)n1` (stereo not given), for which the INHIBITION is given as 8.41%.
In the case of `Cc1nn(C)c(Cl)c1C1CCCN1C(=O)c1ccc(N(C)C)nn1` (stereo not given) it was 53.8%; in that of `COC(=O)c1cccc(CNC(=O)c2cc(C(C)C)n(C)n2)c1`, -55.1%.
Turning to `COCC(=O)NC1CC2(CCN(CC3CC3)CC2)Oc2ccccc21` (stereo not given), the INHIBITION was -2.35%.
In the case of `COc1ccc(-c2ccc(C(=O)N3CCOCC3CC(N)=O)o2)cc1` (stereo not given) it was -71.5%; in that of `CCc1nc(-c2cncnc2C2CCNC2)no1` (stereo not given), 3.6%; in that of `CCn1cc(NC(=O)c2cc(C)nc(N3CCOCC3)n2)cn1`, 15.35%.
In the case of `CC(Cn1cccn1)NCc1nc(-c2cccnc2)no1` (stereo not given) it was 86.8%; in that of `CCc1ncc2c(n1)CN(Cc1nnc(C(C)C)o1)CC2`, 30.3%; in that of `Cc1ccc(C(=O)NC2CCN(CC(=O)N(C)c3ccccc3)CC2)o1`, 7.27%.
As to `CC(C)c1cc(CN(C)C(=O)CN2CCCCC2=O)no1`, the INHIBITION was found to be 15.4%.
In the case of `CN(C)c1nc2c(c(=O)[nH]1)Cc1ccccc1OC2` it was 54.4%; in that of `Cc1n[nH]c(C)c1-c1nccnc1CC1CCCN(C)C1` (stereo not given), 23.2%; in that of `Cc1ccc(C(CNCc2ncc[nH]2)N2CCOCC2)s1` (stereo not given), 60.3%.
In the case of `O=C(CCNS(=O)(=O)c1ccccc1)N1CCOC(c2ccccc2)C1` (stereo not given) it was -74.1%; in that of `Cc1cnc(CC2COCCN(C(=O)c3cncnc3)C2)cn1` (stereo not given), -13.2%; in that of `CCN(CC(C)C#N)C(=O)CNc1cc(Cl)ccc1C(N)=O` (stereo not given), 17.5%.
In the case of `CCn1c(CC2CCN(S(=O)(=O)c3cccs3)CC2)nn(C)c1=O` it was 41.5%.
As to `CCCS(=O)(=O)N1C[C@H](N(C)Cc2ccco2)[C@@H]2OCCC[C@@H]21`, the INHIBITION is 40.4%.
As for `CCC(CN1CCCCC1)NC(=O)C1(c2ccc(F)cc2)CC1` (stereo not given), the INHIBITION is listed as 48.2%.
The value for `CC(C)(C)SCC(=O)NCCc1csc(N2CCCC2)n1` was 78.2%.
